Experimental data published in the OligoGym collection.

molecular target: RSF1; assay: pooled miR-30 sensor sort-seq; sequence = guide strand; details: shRNA
Also: reference of the scale not given here.

| Sequence | sensor-assay potency score (higher = more potent) |
| --- | --- |
| TTGATCATCTTGTTCTTCTATG | -0.223 |
| TTCTTTTCTTTCTTCATCCAAA | -0.992 |
| TAGAATTTGTATCTTTCTCTGA | 0.105 |
| TTTGAGATTGTCATCAAACTGA | 0.222 |
| TTGAGATCCATCACTGATCTTG | 0.36 |
| TTACCAAGGACCATGAACCTGG | 0.217 |
| TTCTTTTGGTACTTCTCCGTTG | -0.632 |
| TATTTCTTTACCACGTCGCAAA | -1.15 |
| TTACTTTAGAATTTGTATCTTT | 0.216 |
| TGTTCTTCTATGTACATTCTGA | 0.345 |
| TTGATCTTCAGAAAAGTCTGGC | 0.121 |
| TAAGGCAACATCCAAATCCTGC | -1.12 |

molecular target: RSPH9; assay: as above; details: shRNA

| Sequence | sensor-assay potency score (higher = more potent) |
| --- | --- |
| TTATTCTTTAGCTCAACAGGCT | -0.377 |
| TTAACCAGCATAAGAGACGTGA | 0.0215 |
| TCTTATTCTTTAGCTCAACAGG | -1.48 |
| TTTGGGAATGTCATGCTCCAAG | -0.888 |
| TTCACCTTCATTCACCTTCTGC | -0.502 |
